From PubChem BioAssay
An excerpt weighted towards active compounds, which were near 11% of everything screened.
ALDH1A1 inh = blocks purified human ALDH1A1 activity; P00352; Purified ALDH1A1, NADH fluorescence, propionaldehyde substrate; Potency, µM (highest dose often 75.3 µM), without a hit: at the highest dose activity, negative = inhibition, usual class: inhibitors; 220,000 compounds, 7.3% hits; AID 1030;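 also: potency is read from the fitted curve at half-maximal effect; plate controls were no enzyme wells and a reference inhibitor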
Target sequence (P00352 whole entry, looked up): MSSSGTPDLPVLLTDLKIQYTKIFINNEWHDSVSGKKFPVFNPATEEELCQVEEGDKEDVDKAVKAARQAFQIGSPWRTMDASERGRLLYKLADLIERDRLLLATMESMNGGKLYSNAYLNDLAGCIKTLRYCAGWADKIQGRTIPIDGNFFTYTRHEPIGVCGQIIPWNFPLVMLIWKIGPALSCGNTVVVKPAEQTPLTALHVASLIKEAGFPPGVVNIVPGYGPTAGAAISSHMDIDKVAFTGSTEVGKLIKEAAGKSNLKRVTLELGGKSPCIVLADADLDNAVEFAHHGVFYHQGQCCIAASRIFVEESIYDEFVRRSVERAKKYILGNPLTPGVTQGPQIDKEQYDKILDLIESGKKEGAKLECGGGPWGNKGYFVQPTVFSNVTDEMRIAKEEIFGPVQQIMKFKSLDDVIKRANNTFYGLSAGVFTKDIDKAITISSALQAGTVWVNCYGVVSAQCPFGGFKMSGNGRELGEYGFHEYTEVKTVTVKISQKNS
HPGD block = blocks human HPGD enzyme activity; P15428; purified HPGD, NADH fluorescence kinetic, PGE2 substrate; Potency, µM, without a hit: top-dose activity change, negative = inhibition, hits mostly inhibitors; 150,000 compounds, 4.3% hits; also: potency is read from the fitted curve at half-maximal effect
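NADH formation kinetics: reaction with 30 uM PGE2 and 1 mM NAD+ (final), 20 nM enzyme, Tris-HCl pH 8 with Tween 20, after 15 min compound preincubation at room temperature. Fluorescence change, last versus first of five reads.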
PNC inhibitor = perinucleolar compartment assembly inhibition; PC3M PTB-GFP, PNC prevalence imaging, 16 h; stronger effect = lower value; 140,000 compounds, 3.1% hits; activity change (PNC), negative = inhibition, % at 10 µM;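 active = readout at or below -70, meaning at least 70% loss of cells showing the perinucleolar compartment, a nuclear body marking cancer cells; inconclusive = readout between -30 and a set limit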;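 also: plate controls were DMSO wells for no effect and camptothecin positive control wells for full effect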
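Compounds are pinned in duplicate onto adhered PC3M cells stably expressing GFP-tagged PTB and incubated 16 h at 37 C. Cells are then fixed, nuclei stained with Hoechst, and PNC-positive cells counted.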
Active calls of the source: *; ? = inconclusive; . = no result given; [ ] = another dose, or the depositor's remark. Unless noted, calls follow the shape of the dose curve; as a rule, active = well fitted inhibition curve with a large enough effect (not every such curve was filed as active); inconclusive = small, poorly fitted or top-dose-only effect, or another doubt; inactive = no such curve, though single readings can be large or run the other way. Unless noted, % is scaled to controls: 0 for no effect and ±100 for the full control effect.

SMILES	ALDH1A1 inh	HPGD block	PNC inhibitor
OC1C=C2CCN3Cc4cc5c(cc4C(C1O)C23)OCO5 (stereo not given)	0.4%	-22.3%	.
CCOC(=O)c1c(NC(=O)CSc2nnc(C)c(=O)[nH]2)sc(C)c1C	2.0%	.	.
N#Cc1cccc(-c2nc(Nc3ccccc3)c3ccccc3n2)c1	?	-14.3%	.
COC(=O)C1=C(C)Nc2nnnn2C1c1ccc(Cl)cc1Cl (stereo not given)	8.91µM*	-6.9%	?
COC(=O)c1sc(NC(=O)CSc2nncs2)c(C(=O)OC)c1C	?	2.82µM*	19.1
CCCCC(=O)Nc1cccc(C(=O)N/N=C/c2ccc(OC)cc2OC)c1	?	?	-9.9
COC(=O)c1cccc(C23CC4(C2)[C@H](CN(CC2CCCCC2)[C@@H]4c2ccccc2)C3c2ccc(Cl)nc2)c1 (stereo not given in full)	-9.0%	-10.4%	.
OB(O)O	-11.3%	-16.6%	.
COC(=O)c1ccc(NC(=O)CN2CCN(c3cccc(Cl)c3)CC2)cc1	-7.2%	-7.7%	36.0
Cc1noc(C)c1C(=O)N1CCC2(CCN(C(=O)Nc3ccccc3)CC2)CC1	?	-8.4%	.
COc1ccccc1CNC(=O)C1CCN(Cc2nc(-c3cccc(Cl)c3)oc2C)CC1	7.1%	-5.4%	4.7
CCc1ccc(C(=O)CC2(O)C(=O)N(CN3CCOCC3)c3ccccc32)cc1 (stereo not given)	-0.2%	-5.2%	16.4
CC1(C)OC(=O)C(=CNc2cccc(C(=O)O)c2)C(=O)O1	-1.4%	-13.4%	88.9
OC1(C(O)(c2ccc(-c3ccccc3)cc2)c2ccc(-c3ccccc3)cc2)CCCCC1	6.9%[13.5 µM]	-0.5%	.
COCCNC(=O)C(C)OC(=O)c1cc2occc2n1C (stereo not given)	31.6µM*	14.1µM*	-10.5
CC(=O)Nc1sc(N/N=C\c2ccco2)nc1-c1cccs1	17.8µM*	31.6µM*	?
CC1(C)CC(=O)C(N=Nc2cc3c(cc2[N+](=O)[O-])OCCO3)=C(O)C1	0.562µM*	.	.
O=C(Nc1cccc(F)c1)C1CCN(c2nnnn2-c2ccccc2)CC1	22.4µM*	-10.1%	?
Cn1c(=O)[nH]c(=O)c2c1nc(CN1CCN(c3ccccc3F)CC1)n2CCCc1ccccc1	3.16µM*	7.4%	?
O=C(c1cccc(S(=O)(=O)Nc2cccc(C(F)(F)F)c2)c1)N1CCCCC1	?	.	12.4
C/C(=N\NC(=O)c1cccc(F)c1)c1cccc(NC(=O)c2ccc(F)cc2)c1	13.4%	.	.
Cc1ccnc(N=Cc2c(O)ccc3oc4c(c23)CCCC4)c1	?	-24.3%	26.9
CCOC(=O)C1CCN(C(=O)c2cc3cc(Br)ccc3oc2=O)CC1	-1.0%	.	.
CCOC(=O)C1=C(COCCN)NC(C)=C(C(=O)OC)C1c1ccccc1Cl (stereo not given)	1.9%	-11.9%	.
CCC(C)(C(=O)NC1CCCC1)N(C(=O)Cc1cccs1)c1c(C)n(C)n(-c2ccccc2)c1=O (stereo not given)	-5.5%	.	.
SMILES	ALDH1A1 inh	HPGD block	PNC inhibitor
CCCCC[C@H](O)/C=C/C=C\C/C=C\CCCCC(=O)O	0.2%	1.5%	.
Cc1ccc(C2N(c3ccc(Cl)cc3)C(=O)N3CCCN23)cc1 (stereo not given)	0.4%	.	.
N/C(CN1CCCC1=O)=N\O	8.5%	-7.6%	28.7
CCC/C(=N\NC(=O)c1cccc(C)c1)c1ccccc1	?	-9.2%	66.0
Cc1ccc(C(=O)O/N=C/c2c(N3CCOCC3)n(C)c3ccccc23)cc1	?	?	82.1
COc1cccc(Cn2cc(C(=O)NCCN(C)C)nn2)c1	4.4%	.	.
COCC(=O)NC1CCN(S(=O)(=O)c2ccc(C(=O)O)cc2)CC1	-0.5%	.	-121.8*
O=C(C1CCN(S(=O)(=O)c2cccc3cccnc23)CC1)N1CCc2ccccc21	?	-7.0%	33.8
COc1cccc(-c2cncnc2Nc2ccc(F)cc2)c1	-11.9%	.	.
Cc1ccc(C(=O)N2CCC(C)CC2)cc1C	11.2µM*	0.794µM*	16.2
CCC(=O)Nc1cccc2c1C(=O)N(C)C2=O	-10.0%	?	-111.1*
COc1cc(OC)c(NC(=O)Cn2cccc2)cc1Cl	-10.6%	-7.1%	-25.0
Cc1noc(NS(=O)(=O)c2ccc(NC(=O)CCn3c(=O)oc4ccccc43)cc2)c1C	3.98µM*	-19.1%	?
Cc1c(N=C2N=C(NC(=O)Nc3ccc(Cl)cc3)c3ccccc32)c(=O)n(-c2ccccc2)n1C	11.4%	.	.
CCOC(=O)c1ccc(-n2c(CN(CC)CC)nc3ccc([N+](=O)[O-])cc3c2=O)cc1	28.2µM*	.	.
Cc1ccc2cc(C#N)c(SCC(=O)NCC3CCCO3)nc2c1 (stereo not given)	-10.3%	-23.1%	21.2
CCc1cc2c(=O)n(Cc3ccccc3)c(SC3CCOC3=O)nc2s1 (stereo not given)	2.82µM*	.	.
